Source: PubChem BioAssay AID624167 (Sanford-Burnham Center for Chemical Genomics, 2012)

Experiment: Peg3 promoter luciferase inhibitors, potency, dose response, cell-based, HeLa, CREF/GAPDH counter-screen panel (AID 624167)
Conditions: CREF/GAPDH counter-screens; run 1, dose range 1, at 100 µM (top of the series)

Structure (SMILES)	inhibition [%]
C=CCn1c(C)cc(C(=O)COc2ccc(C)nc2[N+](=O)[O-])c1C	51.5
C=CCc1cccc(/C=N/NC(=O)C(C)Nc2cccc(C)c2)c1O (stereo not drawn)	29
O=C(NNC(=O)c1cccnc1SCc1cccc([N+](=O)[O-])c1)c1ccccn1	6.38
COc1ccc(C(NC(=O)C(C)C)c2ccc3cccnc3c2O)cc1 (stereo not drawn)	31.4
Cc1ccccc1CNC(=O)C1CCCN(c2nnc(C)c3c(C)n(-c4ccccc4)nc23)C1 (stereo not drawn)	97.3
Cc1cccc(OCC(=O)NCC(=O)N/N=C/c2cc(Br)cc(Br)c2O)c1	67.3
COC(=O)C1C=CC(OC2OC(COC(C)=O)C(OC(C)=O)C(OC(C)=O)C2OC(C)=O)n2c(=O)n(-c3ccccc3)c(=O)n21 (stereo not drawn)	94.9
CC(/C=C/c1ccccc1)=N/NC(=O)c1cc([N+](=O)[O-])cc([N+](=O)[O-])c1	5.41
NS(=O)(=O)c1ccc(CCNc2nn3c(-c4ccc(F)c(Cl)c4)cnc3s2)cc1	73.4
O=C(N/N=C/c1cc([N+](=O)[O-])ccc1O)c1ccc(COc2ccc3c(c2)CCC3)o1	27.1
Cc1cc(C(=O)Nc2cccc(C(=O)O)c2)oc1C	89.9
CC(C)(C)c1ccc(Oc2ccc(N)cc2)cc1	90.1
COc1cc(Nc2c3ccccc3nc3ccccc23)cc(OC)c1OC	95.9
O=C(CCSc1nc2ccccc2s1)N/N=C/c1c(O)ccc2ccccc12	-10.4
N=c1n(CC(=O)c2ccc([N+](=O)[O-])cc2)c2ccccc2n1Cc1ccc(Cl)cc1	86
Cc1ccc(OCC(=O)c2cc(C)n(-c3ccccc3)c2C)c([N+](=O)[O-])n1	73
CC(C)CC1C(=O)N(Cc2cn(Cc3ccco3)nn2)CCS(=O)(=O)N1Cc1ccc(-c2ccc(F)cc2)cc1 (stereo not drawn)	60.2

Structure (SMILES)	inhibition [%]
COc1cc(/C=C2\SC(=Nc3ccccc3OC)NC2=O)ccc1O	43.9
Clc1ccccc1/C=C/c1nc(-c2ccccn2)no1	97.4
O=C(Nc1ccc(Cc2ccncc2)cc1)c1ccc([N+](=O)[O-])o1	88.7
CCOc1cccc(/C=N/NC(=S)Nc2cc(S(=O)(=O)N3CCOCC3)ccc2N2CCOCC2)c1O	-13.9
O=c1c2ccccc2sc2nc(CCl)nn12	100
C=CCn1c(COc2ccccc2)nnc1SC(C)C(=O)N/N=C/c1cc(Cl)ccc1O (stereo not drawn)	65
CC(C)CCCCCCCCCCCCC(=O)NCC(=O)NC1C(O)C(O)C(Nc2ncnc3nc[nH]c23)OC1C(O)CO (stereo not drawn)	94.6
O=C(N/N=C/c1c(O)ccc2ccccc12)c1ccc(CO)nc1	-8.84
Cc1cc(C)c(C)c(S(=O)(=O)N2CCN(C(=O)c3cc(=O)[nH]c4ccccc34)CC2)c1C	71.8
O=C(O)c1ccc(N/N=C/c2ccc3nccnc3c2)cc1	99
CS(=O)(=O)Nc1cccc(NC(=O)C2Cc3c(-c4ccccc4)ccnc3O2)c1 (stereo not drawn)	0.156
CCCC(=O)NC(c1ccc(N(C)C)cc1)c1ccc2cccnc2c1O (stereo not drawn)	25.9
COc1ccc(N(C(=O)CCl)C(C(=O)NC2CCCCC2)c2cccnc2)cc1 (stereo not drawn)	82.9
O=C(CCl)N1c2ccccc2Sc2ccc3ccccc3c21	100
OCCCNc1nccc(-c2cc(Nc3cccc(Cl)c3)ncn2)n1	34.2
CN(C)CC1CCC/C(=C\c2ccc(OC(=O)c3ccc(Cl)cc3)cc2)C1=O (stereo not drawn)	76
